Data: the supplement of paper PMC10849652
Of roughly 8,800 targets only a part is listed; those with a hit were picked by preference. About 0.5% of all pairs of compound and target were hits.

Legend:
Experiment in all cases: log2 fold change, soluble protein after heating vs DMSO (PISA); higher = thermal stabilisation; K562 lysate, 10 uM; active = over 0.2 and 3.5 SD of the protein, either way, in both replicates (recomputed)
erlotinib = compound: C#Cc1cccc(Nc2ncnc3cc(OCCOC)c(OCCOC)cc23)c1 [erlotinib]
In short: (§1)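 Thermal stability, expressed as log-two fold change relative to solvent controls, is given from duplicates. Crude K562 extract in PBS pH 7.4 with 1 mM MgCl2, at 1 mg/mL protein, was treated with 10 μM compound for 30 min and heated in aliquots for 3 min across 48°C-58°C. After pooling, adjustment to 0.5% NP-40 at 4°C and centrifugation at 21,000xg for 90 min, supernatant protein was measured by TMTpro 16plex LC-MS/MS with channel sums equalised.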

[1] = compound: C/C(=N\NC(=O)C1=CC(=CC=C1)S(=O)(=O)N2CCOCC2)/C3=C(C=CC(=C3)Cl)O
In short: as §1

[2] = compound: C1=CC(=CC=C1C2=NC3=C(N2)C=C(C=C3)C(=O)N)OC4=CC=C(C=C4)Cl
In short: as §1

[3] = compound: C1=CC2=C(C=CC(=C2)/C=C\3/C(=O)NC(=NCC4=CC=CS4)S3)N=C1
In short: as §1

[4] = compound: C1=CC2=NC=CN=C2C=C1/C=C/3\C(=O)NC(=O)S3
In short: as §1

[5] = compound: C1=CC=C(C=C1)C2=NC(=C(N2)C3=CC=NC=C3)C4=CC(=C(C=C4)Cl)O
In short: as §1

[6] = compound: C1=CC=C2C(=C1)C3=NNC4=CC=CC(=C43)C2=O
In short: as §1

[7] = compound: C1CCN(C1)C(=O)NC2=CC=CC(=C2)NC3=NC=C(C(=N3)NCCC4=CN=CN4)Br
In short: as §1

[8] = compound: C1CN(CCC1(CC2=CC=C(C=C2)Cl)N)C3=NC=NC4=C3C=CN4
In short: as §1

IRAK-1-4 Inhibitor I = compound: C1COCCN1CCN2C3=CC=CC=C3N=C2NC(=O)C4=CC(=CC=C4)[N+](=O)[O-] [IRAK-1-4 Inhibitor I]
In short: as §1

ibrutinib = compound: C=CC(=O)N1CCC[C@@H](n2nc(-c3ccc(Oc4ccccc4)cc3)c3c(N)ncnc32)C1 [ibrutinib]
In short: as §1

[9] = compound: CC(=O)c1cnc2ccc(-c3cc(Cl)c(O)c(Cl)c3)nc2c1N[C@H]1CC[C@H](CN(C)C)CC1
In short: as §1

ralimetinib = compound: CC(C)(C)Cn1c(N)nc2ccc(-c3[nH]c(C(C)(C)C)nc3-c3ccc(F)cc3)nc21 [ralimetinib]
In short: as §1

[10] = compound: CC(C)(O)CC(=O)NCCn1ccc2ncnc(Nc3ccc(Oc4cccc(C(F)(F)F)c4)c(Cl)c3)c21
In short: as §1

[11] = compound: CC(C)C1=C2N=C(C=C(N2N=C1)NCC3=CC=CC=C3)NCCCCCCN
In short: as §1

[12] = compound: CC1=C(C(CC(=O)N1)C2=CC=C(C=C2)C(F)(F)F)C(=O)NC3=C(C=C4C(=C3)C=NN4)F
In short: as §1

[13] = compound: CC1=C(C2=C(C=C1)C(=O)C3=CC=CC=C3N2CCCN)C
In short: as §1

[14] = compound: CC1=C(C=C(C=C1)NC(=O)C2=CC(=CC=C2)C(C)(C)C#N)NC3=CC4=C(C=C3)N=CN(C4=O)C
In short: as §1

[15] = compound: CC1=C(C=C(C=C1)NC(=O)C2=CC(=CC=C2)N(C)C)NC(=O)C3=CC=C(C=C3)O
In short: as §1

[16] = compound: CC1=CC=C(C=C1)SC2=C3C=C(SC3=CN=C2)C(=O)N
In short: as §1

Measured: log2 fold change

PGGT1B (UniProt P53609)
inactive: erlotinib -0.02 | [1] 0.039 | [2] -0.076 | [3] -0.011 | [4] 0.047 | [5] 0.14 | [6] 0.045 | [7] 0.008 | [8] -0.018 | IRAK-1-4 Inhibitor I -0.006 | ibrutinib -0.018 | [9] 0.004 | ralimetinib -0.015 | [10] 0.03 | [11] -0.092 | [12] 0.002 | [13] 0.032 | [14] -0.039 | [15] -0.011 | [16] 0.007

PLEKHO2 (UniProt Q8TD55)
inactive: erlotinib 0.188 | [1] 0.008 | [2] -0.023 | [3] 0.106 | [4] -0.06 | [5] 0.184 | [6] -0.014 | [7] -0.075 | [8] 0.186 | IRAK-1-4 Inhibitor I -0.004 | ibrutinib 0.358 | [9] -0.102 | ralimetinib -0.11 | [10] 0.108 | [11] 0.006 | [12] 0.01 | [13] 0.069 | [14] 0.048 | [15] 0.252 | [16] -0.129

POLR2G (UniProt P62487)
inactive: erlotinib 0.02 | [1] 0.012 | [2] 0.044 | [3] -0.005 | [4] 0.029 | [5] 0.022 | [6] 0.036 | [7] -0.002 | [8] 0.02 | IRAK-1-4 Inhibitor I 0.03 | ibrutinib -0.01 | [9] -0.001 | ralimetinib 0.027 | [10] -0.017 | [11] -0.028 | [12] -0.015 | [13] 0.02 | [14] 0.029 | [15] -0.008 | [16] -0.01

PRMT7 (UniProt Q9NVM4)
inactive: erlotinib -0.042 | [1] 0.004 | [2] 0.024 | [3] 0.038 | [4] 0.008 | [5] -0.023 | [6] -0.083 | [7] -0.033 | [8] -0.031 | IRAK-1-4 Inhibitor I -0.008 | ibrutinib 0.043 | [9] -0.016 | ralimetinib 0.042 | [10] -0.01 | [11] 0.017 | [12] 0 | [13] -0.008 | [14] 0.013 | [15] 0.031 | [16] 0.008

PUM1 isoform 3 (UniProt Q14671)
Chain of UniProt Q14671 (Q14671 whole entry, looked up): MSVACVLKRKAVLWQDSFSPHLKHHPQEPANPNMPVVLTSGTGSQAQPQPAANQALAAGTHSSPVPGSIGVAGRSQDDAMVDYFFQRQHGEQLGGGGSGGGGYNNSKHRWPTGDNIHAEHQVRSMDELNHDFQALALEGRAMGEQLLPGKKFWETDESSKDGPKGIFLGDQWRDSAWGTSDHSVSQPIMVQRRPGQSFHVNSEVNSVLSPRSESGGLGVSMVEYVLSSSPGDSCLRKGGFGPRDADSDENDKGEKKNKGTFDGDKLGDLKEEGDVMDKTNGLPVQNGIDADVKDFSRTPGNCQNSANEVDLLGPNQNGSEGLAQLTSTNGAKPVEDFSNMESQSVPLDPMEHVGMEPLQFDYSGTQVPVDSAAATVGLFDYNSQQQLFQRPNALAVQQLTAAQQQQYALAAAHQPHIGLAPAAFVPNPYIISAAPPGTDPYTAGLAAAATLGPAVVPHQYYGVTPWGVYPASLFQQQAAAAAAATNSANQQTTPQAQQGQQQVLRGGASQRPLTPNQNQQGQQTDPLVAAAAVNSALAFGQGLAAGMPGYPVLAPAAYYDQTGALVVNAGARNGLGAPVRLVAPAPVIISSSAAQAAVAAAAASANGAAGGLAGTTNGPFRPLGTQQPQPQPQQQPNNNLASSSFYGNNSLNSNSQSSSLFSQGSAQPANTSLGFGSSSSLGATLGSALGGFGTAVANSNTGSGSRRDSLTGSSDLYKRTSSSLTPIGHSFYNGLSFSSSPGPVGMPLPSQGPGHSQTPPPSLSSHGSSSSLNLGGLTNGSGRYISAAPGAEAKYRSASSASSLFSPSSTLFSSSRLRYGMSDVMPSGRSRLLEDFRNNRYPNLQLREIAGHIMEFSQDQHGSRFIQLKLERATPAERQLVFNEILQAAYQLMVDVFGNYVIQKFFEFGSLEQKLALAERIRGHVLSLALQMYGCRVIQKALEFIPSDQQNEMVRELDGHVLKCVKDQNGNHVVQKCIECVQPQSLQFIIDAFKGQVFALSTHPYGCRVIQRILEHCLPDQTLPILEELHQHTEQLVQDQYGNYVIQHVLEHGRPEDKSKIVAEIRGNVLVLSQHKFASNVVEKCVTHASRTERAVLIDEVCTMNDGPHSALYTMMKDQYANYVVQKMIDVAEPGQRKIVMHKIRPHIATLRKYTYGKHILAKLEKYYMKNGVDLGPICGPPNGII
active: [14] -0.435
inactive: erlotinib -0.025 | [1] 0.051 | [2] 0.06 | [3] -0.028 | [4] 0.02 | [5] -0.052 | [6] -0.033 | [7] 0.01 | [8] 0.013 | IRAK-1-4 Inhibitor I 0.011 | ibrutinib -0.034 | [9] 0.009 | ralimetinib 0.003 | [10] -0.031 | [11] -0.035 | [12] 0.032 | [13] 0.044 | [15] 0.049 | [16] 0.014

PPP2CA (UniProt P67775)
inactive: erlotinib -0.088 | [1] 0.134 | [2] -0.057 | [3] -0.045 | [4] -0.007 | [5] 0.064 | [6] 0.016 | [7] 0.106 | [8] -0.027 | IRAK-1-4 Inhibitor I -0.041 | ibrutinib 0.042 | [9] 0.009 | ralimetinib 0.007 | [10] 0.083 | [11] -0.012 | [12] -0.017 | [13] -0.034 | [14] -0.047 | [15] -0.003 | [16] 0.036

PPP2R5C isoform 5 (UniProt Q13362)
inactive: erlotinib -0.013 | [1] -0.025 | [2] -0.009 | [3] -0.025 | [4] 0.016 | [5] -0.002 | [6] -0.039 | [7] 0.01 | [8] 0.027 | IRAK-1-4 Inhibitor I 0.013 | ibrutinib -0.002 | [9] 0.012 | ralimetinib -0.021 | [10] -0.036 | [11] -0.037 | [12] -0.038 | [13] 0.02 | [14] 0.002 | [15] 0.014 | [16] 0.037

PCBP2 isoform 8 (UniProt Q15366)
Chain of UniProt Q15366 (Q15366 whole entry, looked up): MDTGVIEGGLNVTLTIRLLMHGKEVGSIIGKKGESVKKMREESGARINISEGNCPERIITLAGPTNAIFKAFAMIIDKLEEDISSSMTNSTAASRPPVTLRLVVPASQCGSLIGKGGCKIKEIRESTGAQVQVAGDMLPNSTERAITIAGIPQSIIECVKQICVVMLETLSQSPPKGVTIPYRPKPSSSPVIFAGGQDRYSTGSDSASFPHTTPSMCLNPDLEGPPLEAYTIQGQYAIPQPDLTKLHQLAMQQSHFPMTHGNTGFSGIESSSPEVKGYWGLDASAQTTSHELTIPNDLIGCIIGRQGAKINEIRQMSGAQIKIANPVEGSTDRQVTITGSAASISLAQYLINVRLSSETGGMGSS
inactive: erlotinib 0.118 | [1] -0.287 | [2] 0.024 | [3] 0.001 | [4] -0.039 | [5] 0.087 | [6] -0.041 | [7] -0.088 | [8] 0.01 | IRAK-1-4 Inhibitor I 0.018 | ibrutinib 0.15 | [9] 0.003 | ralimetinib -0.003 | [10] -0.041 | [11] -0.005 | [12] -0.011 | [13] -0.007 | [14] 0.071 | [15] -0.05 | [16] -0.043

PCIF1 (UniProt Q9H4Z3)
inactive: erlotinib -0.011 | [1] 0.067 | [2] -0.008 | [3] 0.042 | [4] 0.102 | [5] -0.015 | [6] 0.014 | [7] -0.011 | [8] -0.033 | IRAK-1-4 Inhibitor I -0.041 | ibrutinib 0.019 | [9] 0.019 | ralimetinib 0.091 | [10] 0.017 | [11] 0 | [12] 0.002 | [13] 0.037 | [14] -0.033 | [15] 0.025 | [16] -0.029

PHKB isoform 3 (UniProt Q93100)
inactive: erlotinib -0.053 | [1] -0.049 | [2] 0 | [3] 0.044 | [4] 0.082 | [5] 0.036 | [6] 0.142 | [7] 0.038 | [8] 0.01 | IRAK-1-4 Inhibitor I 0.006 | ibrutinib -0.004 | [9] 0.071 | ralimetinib 0.008 | [10] -0.052 | [11] -0.003 | [12] 0.008 | [13] -0.069 | [14] -0.019 | [15] 0.022 | [16] -0.049

POLA1 (UniProt P09884)
Chain of UniProt P09884 (P09884 whole entry, looked up): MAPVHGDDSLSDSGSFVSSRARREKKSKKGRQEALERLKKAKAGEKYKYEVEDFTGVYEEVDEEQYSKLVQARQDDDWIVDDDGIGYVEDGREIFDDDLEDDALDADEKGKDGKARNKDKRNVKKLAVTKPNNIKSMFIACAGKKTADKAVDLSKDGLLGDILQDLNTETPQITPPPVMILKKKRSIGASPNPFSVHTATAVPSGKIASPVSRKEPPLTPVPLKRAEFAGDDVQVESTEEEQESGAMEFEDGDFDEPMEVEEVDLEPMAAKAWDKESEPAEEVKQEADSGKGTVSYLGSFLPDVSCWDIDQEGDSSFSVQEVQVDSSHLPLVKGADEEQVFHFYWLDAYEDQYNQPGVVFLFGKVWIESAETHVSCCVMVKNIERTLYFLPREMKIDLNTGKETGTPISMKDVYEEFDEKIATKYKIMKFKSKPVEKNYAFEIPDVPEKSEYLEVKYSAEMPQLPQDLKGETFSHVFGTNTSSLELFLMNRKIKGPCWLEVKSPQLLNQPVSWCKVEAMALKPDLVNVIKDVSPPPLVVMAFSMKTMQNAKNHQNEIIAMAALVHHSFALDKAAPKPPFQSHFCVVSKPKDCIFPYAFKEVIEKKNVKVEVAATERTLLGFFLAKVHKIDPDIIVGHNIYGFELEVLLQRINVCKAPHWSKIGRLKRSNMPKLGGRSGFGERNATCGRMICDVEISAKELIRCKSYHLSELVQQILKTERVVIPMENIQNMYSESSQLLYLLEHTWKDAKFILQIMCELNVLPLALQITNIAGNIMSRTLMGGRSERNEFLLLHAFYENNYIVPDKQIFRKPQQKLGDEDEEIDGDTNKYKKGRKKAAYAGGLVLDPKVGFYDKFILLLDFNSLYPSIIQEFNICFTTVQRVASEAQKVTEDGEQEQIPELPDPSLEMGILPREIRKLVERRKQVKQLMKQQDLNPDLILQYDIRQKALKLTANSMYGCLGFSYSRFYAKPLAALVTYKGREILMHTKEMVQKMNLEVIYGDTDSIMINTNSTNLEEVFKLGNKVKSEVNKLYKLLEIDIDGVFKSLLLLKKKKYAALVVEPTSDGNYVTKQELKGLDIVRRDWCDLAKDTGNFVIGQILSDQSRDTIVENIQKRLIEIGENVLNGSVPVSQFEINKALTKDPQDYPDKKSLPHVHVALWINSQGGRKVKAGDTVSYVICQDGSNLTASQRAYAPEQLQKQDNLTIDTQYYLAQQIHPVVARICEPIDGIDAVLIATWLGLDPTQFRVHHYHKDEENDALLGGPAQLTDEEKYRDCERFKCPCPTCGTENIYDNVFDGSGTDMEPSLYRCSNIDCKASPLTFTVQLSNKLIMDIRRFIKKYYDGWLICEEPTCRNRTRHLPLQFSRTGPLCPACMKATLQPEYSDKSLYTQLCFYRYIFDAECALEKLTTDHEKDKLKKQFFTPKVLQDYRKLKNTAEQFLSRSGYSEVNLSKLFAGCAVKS
inactive: erlotinib 0.009 | [1] -0.039 | [2] -0.02 | [3] -0.015 | [4] -0.036 | [5] 0.084 | [6] -0.005 | [7] -0.034 | [8] 0.015 | IRAK-1-4 Inhibitor I -0.003 | ibrutinib 0 | [9] -0.013 | ralimetinib -0.032 | [10] 0.003 | [11] 0.001 | [12] 0.007 | [13] -0.001 | [14] 0.02 | [15] 0.022 | [16] -0.016

PI4KB (UniProt Q9UBF8)
inactive: erlotinib 0.017 | [1] -0.108 | [2] -0.011 | [3] 0.038 | [4] 0.173 | [5] 0.011 | [6] 0.193 | [7] 0.01 | [8] -0.065 | IRAK-1-4 Inhibitor I -0.003 | ibrutinib -0.044 | [9] 0.208 | ralimetinib 0.021 | [10] -0.021 | [11] -0.004 | [12] -0.015 | [13] -0.018 | [14] 0.022 | [15] 0 | [16] 0.012

PIR (UniProt O00625)
active: [11] 0.254
inactive: erlotinib 0.017 | [1] -0.212 | [2] 0.01 | [3] 0.034 | [4] -0.034 | [5] 0.006 | [6] 0.151 | [7] 0.014 | [8] 0.027 | IRAK-1-4 Inhibitor I -0.02 | ibrutinib 0.029 | [9] -0.01 | ralimetinib -0.017 | [10] 0.019 | [12] -0.034 | [13] 0.007 | [14] -0.003 | [15] 0.232 | [16] -0.022

POLD1 (UniProt P28340)
Chain of UniProt P28340 (P28340 whole entry, looked up): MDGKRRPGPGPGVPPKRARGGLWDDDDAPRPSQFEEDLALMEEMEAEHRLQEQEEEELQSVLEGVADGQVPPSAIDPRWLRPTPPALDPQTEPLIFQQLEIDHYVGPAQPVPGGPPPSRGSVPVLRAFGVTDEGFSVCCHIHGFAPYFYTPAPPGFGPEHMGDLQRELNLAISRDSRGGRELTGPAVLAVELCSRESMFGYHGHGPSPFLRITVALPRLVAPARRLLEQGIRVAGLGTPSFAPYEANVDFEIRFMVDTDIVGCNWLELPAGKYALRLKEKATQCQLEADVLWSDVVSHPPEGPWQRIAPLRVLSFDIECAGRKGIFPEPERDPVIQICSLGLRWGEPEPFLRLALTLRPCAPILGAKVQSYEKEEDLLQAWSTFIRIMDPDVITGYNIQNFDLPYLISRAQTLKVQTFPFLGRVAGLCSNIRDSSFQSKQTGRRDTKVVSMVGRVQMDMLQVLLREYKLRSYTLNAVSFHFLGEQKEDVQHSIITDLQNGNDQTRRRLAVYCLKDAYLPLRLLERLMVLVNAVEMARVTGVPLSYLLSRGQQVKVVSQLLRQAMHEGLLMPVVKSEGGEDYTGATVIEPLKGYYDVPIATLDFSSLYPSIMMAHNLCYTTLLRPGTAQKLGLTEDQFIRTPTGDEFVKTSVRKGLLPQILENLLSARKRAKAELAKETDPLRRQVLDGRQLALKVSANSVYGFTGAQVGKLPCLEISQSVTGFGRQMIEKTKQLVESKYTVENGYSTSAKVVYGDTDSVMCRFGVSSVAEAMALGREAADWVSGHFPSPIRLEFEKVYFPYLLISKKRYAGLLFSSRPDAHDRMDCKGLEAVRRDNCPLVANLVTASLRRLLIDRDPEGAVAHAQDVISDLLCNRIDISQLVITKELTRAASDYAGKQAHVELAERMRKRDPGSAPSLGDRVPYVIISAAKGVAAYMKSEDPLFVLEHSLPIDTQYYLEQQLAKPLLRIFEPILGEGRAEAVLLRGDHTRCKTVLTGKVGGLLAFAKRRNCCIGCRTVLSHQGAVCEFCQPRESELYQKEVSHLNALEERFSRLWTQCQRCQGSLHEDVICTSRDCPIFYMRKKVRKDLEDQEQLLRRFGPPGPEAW
inactive: erlotinib 0.016 | [1] -0.05 | [2] 0.013 | [3] 0.008 | [4] -0.008 | [5] 0.015 | [6] -0.029 | [7] -0.006 | [8] 0.007 | IRAK-1-4 Inhibitor I -0.01 | ibrutinib -0.003 | [9] 0.014 | ralimetinib 0.035 | [10] 0.018 | [11] 0 | [12] 0.005 | [13] -0.012 | [14] 0.005 | [15] 0.02 | [16] -0.032

PTPN7 isoform 3 (UniProt P35236)
Chain of UniProt P35236 (P35236 whole entry, looked up): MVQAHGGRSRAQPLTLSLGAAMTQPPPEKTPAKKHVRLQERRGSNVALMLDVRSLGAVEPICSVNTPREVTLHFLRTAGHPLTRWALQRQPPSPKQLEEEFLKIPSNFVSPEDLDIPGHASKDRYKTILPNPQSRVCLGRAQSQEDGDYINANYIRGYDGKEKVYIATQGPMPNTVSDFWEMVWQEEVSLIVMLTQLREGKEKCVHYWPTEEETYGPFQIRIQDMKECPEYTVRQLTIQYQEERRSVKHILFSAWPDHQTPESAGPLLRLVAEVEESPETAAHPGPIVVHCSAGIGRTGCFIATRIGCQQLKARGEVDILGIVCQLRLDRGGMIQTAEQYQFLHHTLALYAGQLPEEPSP
inactive: erlotinib 0.032 | [1] -0.002 | [2] -0.028 | [3] -0.06 | [4] -0.026 | [5] -0.008 | [6] -0.03 | [7] 0.009 | [8] 0.045 | IRAK-1-4 Inhibitor I 0.021 | ibrutinib 0.018 | [9] 0.027 | ralimetinib 0.066 | [10] -0.021 | [11] -0.044 | [12] -0.023 | [13] -0.053 | [14] -0.07 | [15] 0.005 | [16] 0.032

PRC1 (UniProt O43663)
Chain of UniProt O43663 (O43663 whole entry, looked up): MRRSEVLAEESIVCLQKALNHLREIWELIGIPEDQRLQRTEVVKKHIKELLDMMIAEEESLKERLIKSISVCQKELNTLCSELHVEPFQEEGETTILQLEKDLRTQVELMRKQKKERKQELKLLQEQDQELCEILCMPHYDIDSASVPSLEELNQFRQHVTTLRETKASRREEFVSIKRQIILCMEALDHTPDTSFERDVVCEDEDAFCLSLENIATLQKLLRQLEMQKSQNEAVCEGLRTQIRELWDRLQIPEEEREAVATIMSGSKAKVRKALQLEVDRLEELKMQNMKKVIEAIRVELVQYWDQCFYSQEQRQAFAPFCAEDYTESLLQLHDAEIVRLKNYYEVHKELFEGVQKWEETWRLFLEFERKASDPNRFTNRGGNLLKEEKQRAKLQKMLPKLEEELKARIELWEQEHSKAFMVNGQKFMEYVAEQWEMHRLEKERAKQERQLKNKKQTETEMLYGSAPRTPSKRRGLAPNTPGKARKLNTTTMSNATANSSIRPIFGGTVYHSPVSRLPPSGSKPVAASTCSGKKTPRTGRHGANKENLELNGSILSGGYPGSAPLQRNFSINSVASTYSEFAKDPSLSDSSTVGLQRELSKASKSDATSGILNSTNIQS
inactive: erlotinib 0.026 | [1] 0.027 | [2] 0.013 | [3] -0.026 | [4] -0.004 | [5] 0.059 | [6] -0.054 | [7] -0.011 | [8] 0.126 | IRAK-1-4 Inhibitor I 0.008 | ibrutinib -0.007 | [9] 0.009 | ralimetinib -0.016 | [10] 0.01 | [11] 0.01 | [12] 0.039 | [13] -0.006 | [14] 0.025 | [15] 0.021 | [16] 0.059
